Among the data in PubChem BioAssay (NCI) are growth values, retold here.

“And” between values parts separate entries of the source, which are not always exact repeats. Equal values may be shown once. Compounds without any hit were thinned out: in the full panel of roughly 83,000, 20% have a hit.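 Assay: single dose, 48 h. Readout: percent growth (0 = no net growth; negative = cell death). Active: <10.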 The source made the active and inactive calls.

Test systems include NCI-H23 lung; NCI-H226 lung; HOP-62 NSCLC; NCI-H460 lung; HOP-92 NSCLC; NCI-H522 lung; A549/ATCC NSCLC; 786-0 renal; COLO 205 colon; NCI-H322M lung.
Assay in all cases: NCI-60 one-dose screen, 48 h (100 = growth as untreated, 0 = no growth, -100 = all killed)
Conditions in all cases: 10 µM unless noted

With `COc1ccc(C/C(C)=C(/c2ccc(OCCN3CCCC3)cc2)c2ccc(OC(=O)NCc3ccccc3)cc2)cc1`, the growth with NCI-H23 lung was 93.6% (inactive); in the assay on NCI-H226 lung, 102% (inactive); in the assay with HOP-62 NSCLC, 91.9% (inactive); in the assay on NCI-H460 lung it was 63.8% (inactive); in the assay with HOP-92 NSCLC it was 66.2% (inactive); in the assay on NCI-H522 lung, 92.6% (inactive). Moreover, the growth with A549/ATCC NSCLC was 72.3% (inactive); with 786-0 renal it was 69.8% (inactive); in the assay with COLO 205 colon, 77% (inactive).
For `N#CSc1c[nH]c2ccc(/C=C/C(=O)/C=C(/C=C/c3ccc4[nH]cc(SC#N)c4c3)OB(F)F)cc12`, the growth in the assay with NCI-H23 lung was -28.3% (active); in the assay on NCI-H226 lung, -66.1% (active); with HOP-62 NSCLC it was 14.7% (inactive); in the assay with NCI-H460 lung, 3.07% (active); with HOP-92 NSCLC, -74.1% (active); with NCI-H522 lung, -69.7% (active). For the same compound, the results for the growth in the assay on A549/ATCC NSCLC, with 786-0 renal and in the assay on COLO 205 colon were 4.65% (active), -46.5% (active) and -63.9% (active), respectively.
Consider `CCCCCCCCn1ccc2cc(NC(=O)CN3CCN(c4nc(C)cc(N5CCCCC5)n4)CC3)ccc21`, for which the growth in the assay with NCI-H23 lung was 86% (inactive); in the assay with NCI-H226 lung it was 86.1% (inactive); in the assay with HOP-62 NSCLC, 100% (inactive); with NCI-H460 lung, 93.7% (inactive); with HOP-92 NSCLC it was 102% (inactive); with NCI-H522 lung, 76.7% (inactive). Moreover, the growth was 83.4% (inactive) in the assay with A549/ATCC NSCLC, 88.4% (inactive) in the assay with 786-0 renal and 84.7% (inactive) in the assay with COLO 205 colon.
On to `Oc1ccccc1C=Nc1ccc(N2CCN(c3ccccc3)CC2)cc1`, for which the growth in the assay with NCI-H23 lung is 93.4% (inactive); in the assay on NCI-H226 lung, 110% (inactive); in the assay with HOP-62 NSCLC, 74.7% (inactive); in the assay with NCI-H460 lung, 111% (inactive); with HOP-92 NSCLC, 99.5% (inactive); in the assay on NCI-H522 lung, 95.7% (inactive). Further, the growth in the assay with A549/ATCC NSCLC is 92.1% (inactive); in the assay with 786-0 renal, 94.1% (inactive); in the assay on COLO 205 colon, 93.7% (inactive).
Regarding `Nc1ccccc1SC(CC(=O)c1ccccc1)c1ccc([N+](=O)[O-])cc1` (centres undefined), the growth in the assay on NCI-H23 lung was 93.2% (inactive) and 84.7% (inactive); in the assay with NCI-H322M lung, 107% (inactive) and 83.8% (inactive); with HOP-62 NSCLC, 106% (inactive) and 102% (inactive); with NCI-H460 lung it was 103% (inactive) and 105% (inactive); with HOP-92 NSCLC, 71.4% (inactive); with NCI-H522 lung, 96.9% (inactive) and 76.4% (inactive). Moreover, the growth with A549/ATCC NSCLC was 93.9% (inactive) and 82% (inactive); with 786-0 renal it was 106% (inactive) and 93.3% (inactive); in the assay on COLO 205 colon, 91.6% (inactive) and 102% (inactive).
Take `COc1cc2c(cc1OCCCOC1=C=C=C(c3ccc4c(c3)c3cc(-c5ccc(OCCCOc6cc7c(cc6OC)C(=O)N6CCC[C@H]6C=N7)cc5)ccc3n4S(=O)(=O)c3ccc(C)cc3)C=C1)N=C[C@@H]1CCCN1C2=O`: the growth with NCI-H23 lung is 36.7% (inactive); in the assay on NCI-H226 lung, 22.8% (inactive); in the assay with HOP-62 NSCLC, 116% (inactive) and 54.5% (inactive); in the assay with NCI-H460 lung, 15.5% (inactive); with HOP-92 NSCLC, 69.3% (inactive); with NCI-H522 lung, -8.9% (active). The growth with A549/ATCC NSCLC is 56.4% (inactive); in the assay with 786-0 renal it was 115% (inactive) and 1.63% (active); in the assay with COLO 205 colon, 49% (inactive).
Take `Cc1nonc1-c1ccc2c(c1)OCO2`: the growth with NCI-H23 lung is 91.5% (inactive) and 112% (inactive); in the assay with NCI-H226 lung it was 94.3% (inactive); in the assay with HOP-62 NSCLC it was 123% (inactive) and 106% (inactive); in the assay with NCI-H460 lung it was 106% (inactive); in the assay with NCI-H522 lung, 102% (inactive) and 103% (inactive); in the assay on A549/ATCC NSCLC it was 90.6% (inactive) and 98.2% (inactive). Also, the growth was 104% (inactive) and 107% (inactive) in the assay with 786-0 renal; 114% (inactive) and 140% (inactive) in the assay on COLO 205 colon.
On to `CN1CCN(c2ccc(Nc3ncc(C(N)=O)c(NCCCNC(=O)C4CCC4)n3)cc2)CC1`, for which the growth with NCI-H23 lung was 70.4% (inactive); with NCI-H226 lung it was 62.1% (inactive); with HOP-62 NSCLC, 34% (inactive); in the assay on NCI-H460 lung, 78.9% (inactive); in the assay on HOP-92 NSCLC, 113% (inactive); in the assay on NCI-H522 lung, 77.3% (inactive). Also, the growth was 78.2% (inactive) in the assay with A549/ATCC NSCLC, 90.2% (inactive) in the assay on 786-0 renal and -5.21% (active) with COLO 205 colon.
As to `NCCOCCOc1ccccc1`, the growth in the assay on NCI-H23 lung was 97.2% (inactive); with NCI-H226 lung, 103% (inactive); in the assay with HOP-62 NSCLC, 109% (inactive); in the assay with NCI-H460 lung, 103% (inactive); in the assay on HOP-92 NSCLC it was 64.8% (inactive); with NCI-H522 lung it was 93.1% (inactive). The growth with A549/ATCC NSCLC is 104% (inactive); in the assay on 786-0 renal, 100% (inactive); with COLO 205 colon, 113% (inactive).
For the compound `[2H]C([2H])([2H])Oc1cc(F)ccc1/C=C/C(=O)/C=C(/C=C/c1ccc(F)cc1OC([2H])([2H])[2H])OB(F)F`, the growth was 26.2% (inactive) in the assay with NCI-H23 lung; 63.4% (inactive) with NCI-H226 lung; 102% (inactive) in the assay with HOP-62 NSCLC; 49.7% (inactive) in the assay on NCI-H460 lung; 83.2% (inactive) with HOP-92 NSCLC; 31.4% (inactive) in the assay with NCI-H522 lung. In addition, the figures for the growth in the assay on A549/ATCC NSCLC, in the assay with 786-0 renal and with COLO 205 colon were 58.3% (inactive), 44.3% (inactive) and 21.3% (inactive), respectively.
As to `CCOC(=O)c1ccc(Nc2ncnc3c2cnn3-c2cccc(F)c2)cc1`, the growth is 110% (inactive) in the assay on NCI-H23 lung; 94.6% (inactive) in the assay with NCI-H226 lung; 93.7% (inactive) with HOP-62 NSCLC; 102% (inactive) in the assay with NCI-H460 lung; 90.6% (inactive) in the assay on HOP-92 NSCLC; 91.9% (inactive) with NCI-H522 lung. For the same compound, the growth in the assay with 786-0 renal was 104% (inactive); in the assay with COLO 205 colon it was 113% (inactive).
On to `CCOC(=O)c1cc2c(n1Cc1cc(OC)cc(OC)c1Br)-c1nc(NC(C)=O)sc1CCC2`, for which the growth in the assay with NCI-H23 lung is 73.2% (inactive); with NCI-H226 lung it was 71.3% (inactive); in the assay with HOP-62 NSCLC, 80.4% (inactive); in the assay with NCI-H460 lung it was 82.2% (inactive); in the assay on HOP-92 NSCLC it was 46.6% (inactive); in the assay on NCI-H522 lung, 53.5% (inactive). Moreover, the growth in the assay on 786-0 renal was 78% (inactive); in the assay with COLO 205 colon, 82.2% (inactive).
For the compound `COc1ccc(CN2CCc3c(Cl)nc(N)nc3C2=O)c(OC)c1`, the growth in the assay with NCI-H23 lung was -62.1% [100 µM] (active); with NCI-H226 lung, 5.05% [100 µM] (active); with HOP-62 NSCLC it was 40% [100 µM] (inactive); in the assay with NCI-H460 lung, 1.6% [100 µM] (active); in the assay with HOP-92 NSCLC, -15.2% [100 µM] (active); in the assay on NCI-H522 lung it was 15.7% [100 µM] (inactive). The growth is 35.4% [100 µM] (inactive) in the assay with A549/ATCC NSCLC, 19.6% [100 µM] (inactive) in the assay with 786-0 renal and -48.6% [100 µM] (active) in the assay on COLO 205 colon.
